Results published in PubChem BioAssay AID1233 (SRMLSC, 2008).
Measured potencies and affinities stand elsewhere. Activity calls are given as the source filed them.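 How the source made its calls: active means a dose-response curve fit returns a half-maximal inhibitory concentration, extrapolated values included; inactive means the fit returns no such concentration.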

target: HMG-CoA reductase [Enterococcus faecalis] (UniProt Q9FD70); experiment: inhibitors of E. faecalis class II HMGR, confirmation, biochemical, Enterococcus faecalis (AID 1233);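 further: 0% = full reaction carrier wells and 100% = background wells lacking mevalonate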; conditions: purified E. faecalis HMGR, NADPH absorbance 340 nm kinetics; series mostly up to 100 µM; inhibition: at the top concentration

inhibition, inactive:
COc1ccc(NCc2nnc(SCCN3CCCCC3)n2-c2ccc(C)cc2)cc1 -4.43%, CC(C)N(C(=O)Cn1cnc2cc([N+](=O)[O-])ccc2c1=O)C(C)C -1.92%, O=C1c2ccccc2C(=O)C1c1ccc2ccccc2n1 -0.79%, O=C(NCc1ccc2[nH]c3c(c2c1)CCCC3)c1ccc(S(=O)(=O)N2CCCC2)cc1 0.84%, C=CCn1c(Oc2ccccc2)nc2c1c(=O)n(C)c(=O)n2C 0.56%, Cc1ccc(C(=O)CC2(O)C(=O)N(C)c3ccccc32)s1 (stereo not drawn) -4.08%, CCc1nnc(NC(=O)CN2CCN(c3nc(-c4ccccc4)cs3)CC2)s1 -3.15%, COc1ccc(-c2nn(-c3ccccc3)cc2/C=N/Nc2cccc(C(=O)O)c2)cc1 3.14%, COC(=O)C(C(=O)OC)c1ccc(N)cc1 0.61%, CC(=O)c1ccc(NC(=O)c2ccc(NC(=O)CCS(=O)(=O)c3cccs3)cc2)cc1 -2.59%, O=C(COc1ccc2ccc(=O)oc2c1)N1CCN(c2ccccc2)CC1 -2.7%, O=C(COC(=O)/C=C/c1cn(-c2ccccc2)nc1-c1cccnc1)Nc1ccc(Cl)cc1Cl -18.4%, O=C(O)c1cc(-c2ccc(N3CCOCC3)cc2)nn1-c1ccccc1Cl -0.41%, C#CCn1c(-c2cccs2)nc2ccccc21 -5.36%, C=CCOc1c(Br)cc(CNc2nccs2)cc1OC -11.1%, CN(C)c1ccc(P(=O)(OCc2ccccc2)C(O)c2ccncc2)cc1 (stereo not drawn) -0.24%, O=C1OC(c2cccs2)=N/C1=C/c1ccc(-c2cccc(C(=O)O)c2)o1 -3.77%, COC(=O)c1ccc(NC(=O)Nc2ccccc2F)cc1 -8.11%
